Data published in PubChem BioAssay (Tox21).
Records with an inconclusive call do not appear. The source made the active and inactive calls. Unless noted, the call rests on the fitted dose curve.

Key:
[1] = Nuclear factor erythroid 2-related factor 2/antioxidant responsive element (Nrf2/ARE) small molecule agonists: qHTS cell viability counter screen in human keratinocytes (AID 1919968; active means well fitted curve in the direction sought with a large enough effect in the repeat runs; an effect the other way counts as inactive or inconclusive; further: nearly all actives have a fitted effect of over 55% in size; further: potency means the concentration at half of the fitted maximal effect)
In short: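 KeratinoSens cells (HaCaT keratinocytes stably carrying an ARE-luciferase reporter) were seeded at 1,500 cells/well and rested 5 h at 37 C/5% CO2. They were then exposed to compounds in DMSO for 23 h. Viability was read by CellTiter-Fluor fluorescence after 1 h.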

[2] = Nuclear factor erythroid 2-related factor 2/antioxidant responsive element (Nrf2/ARE) small molecule agonists: luciferase reporter gene qHTS assay in human keratinocytes (AID 1919969); further: nearly all actives have a fitted effect of over 35% in size; further: potency means the concentration at half of the fitted maximal effect
[3] = molecular target: Gonadotropin-releasing hormone receptor (Homo sapiens) (UniProt P30968); test: Human gonadotropin-releasing hormone receptor (GnRHR) small molecule agonists, calcium flux assay in GnRHR-HEK293 cells (AID 1920063); further: nearly all actives have a fitted effect of over 35% in size; further: potency means the concentration at half of the fitted maximal effect
In short: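 HEK293 cells stably expressing human GnRHR were plated 18 h at 37 °C, loaded with calcium dye 1 h at 37 °C, then given compound in agonist mode; fluorescence (Ex/Em 480/540) read kinetically for 3 min at 1 s intervals.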

[4] = molecular target: KiSS-1 receptor (Homo sapiens) (UniProt Q969F8); test: Human kisspeptin (KISS1R) small molecule agonists, calcium flux assay in KISS1R-HEK293 cells (AID 1920064; active means well fitted curve in the direction sought with a large enough effect in the repeat runs; an effect the other way counts as inactive or inconclusive)
In short: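 HEK293 cells stably expressing human KISS1R were plated 18 h at 37 °C, loaded with calcium dye for 1 h at 37 °C, then given compound by pin tool. Fluorescence (Ex/Em 480/540) was read kinetically for 3 min.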

[5] = G protein-coupled receptor (GPCR) small molecule agonists, calcium flux assay: HEK293 wild type cell line counter screen (AID 1920065)
In short: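 Cells were plated and cultured 18 h at 37 C/5% CO2, then loaded with calcium dye for 1 h at 37 C. Compounds in DMSO were pin-transferred in agonist mode, and fluorescence (Ex/Em 480/540) was read kinetically for 3 min at 1 s intervals.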

[6] = p53 small molecule agonists, cell-based qHTS assay with human liver microsomes: qHTS cell viability counter screen (AID 1963579); further: nearly all actives have a fitted effect of over 45% in size; further: potency means the concentration at half of the fitted maximal effect
In short: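 In this multiplexed counter screen, the reporter plates were subsequently treated with CellTiter-Glo so that cell viability, reflected by luminescence, could be recorded for p53RE-bla cells dosed 16 h with compounds under microsomal activation (HLM and NADPH).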

[7] = p53 small molecule agonists, cell-based qHTS assay with rat liver microsomes: qHTS cell viability counter screen (AID 1963580); further: nearly all actives have a fitted effect of over 45% in size; further: potency means the concentration at half of the fitted maximal effect
In short: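 In HCT-116 cells carrying a p53 response element-bla reporter, compounds were metabolically activated in situ by rat liver microsomes with NADPH over 16 h. Cell ATP content then served as the cytotoxicity measure.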

[8] = p53 small molecule agonists, cell-based qHTS assay: qHTS cell viability counter screen (AID 1963581); further: nearly all actives have a fitted effect of over 45% in size; further: potency means the concentration at half of the fitted maximal effect
In short: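 p53RE-bla HCT-116 cells were exposed to compounds for 16 h at 37 C; after the beta-lactamase FRET read in the same wells, CellTiter-Glo was added and luminescence (intracellular ATP) read after 30 min at room temperature.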

[9] = molecular target: 5-hydroxytryptamine receptor 2A (Homo sapiens) (UniProt P28223); test: 5-hydroxytryptamine receptor 2A (HTR2A) small molecule antagonists, cell-based qHTS assay (AID 1963586); further: nearly all actives have a fitted effect of over 45% in size; further: potency means the concentration at half of the fitted maximal effect
In short: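 Antagonist-mode intracellular calcium assay: DOI (4 nM) added after 5 min compound pre-incubation at room temperature to dye-loaded HTR2A-CHO cells. Fluorescence followed for 3 min, sampled every second.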

[10] = molecular target: 5-hydroxytryptamine receptor 2A (Homo sapiens) (UniProt P28223); test: 5-hydroxytryptamine receptor 2A (HTR2A) small molecule agonists, cell-based qHTS assay (AID 1963587); further: nearly all actives have a fitted effect of over 30% in size; further: potency means the concentration at half of the fitted maximal effect
In short: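 HTR2A-CHO cells, plated 18 h at 37 C/5% CO2, dye-loaded 1 h at 37 C; compounds in DMSO added by pin tool (agonist mode). Intracellular calcium flux read as kinetic fluorescence on FDSS over 2 min at 1 s intervals.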

[11] = molecular target: Muscarinic acetylcholine receptor M1 (Homo sapiens) (UniProt P11229); test: Cholinergic receptor muscarinic 1 (CHRM1) small molecule antagonists, cell-based qHTS assay (AID 1963588); further: nearly all actives have a fitted effect of over 40% in size; further: potency means the concentration at half of the fitted maximal effect
In short: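 CHRM1-CHO calcium-flux assay, antagonist mode. Cells were seeded 18 h, dye-loaded 1 h at 37 C and given compound for 5 min at RT, then acetylcholine was added at 50nM. FDSS fluorescence was read 3 min; 15 concentrations, three runs.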

[12] = cAMP Responsive Elements (CRE) small molecule agonists, cell-based qHTS assay (AID 1963590)
In short: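 CRE-bla HEK 293T cells in DMEM with 10% dialyzed FBS, NEAA, pyruvate and 25 mM HEPES were plated 18 h at 37 C/5% CO2, then exposed to compounds in DMSO for 3 h before LiveBLAzer B/G FRET substrate addition.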

[13] = cAMP Responsive Elements (CRE) small molecule antagonists, cell-based qHTS assay (AID 1963591; active means well fitted inhibition curve with a large enough effect in the signal ratio in the repeat runs, not every such curve was filed as active; the % refers to the signal ratio; further: potency means the concentration at half of the fitted maximal effect)
In short: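 CRE-bla HEK293T cells were plated 18 h at 37 °C/5% CO2, pinned with compound in DMSO, then stimulated with NKH477 at 0.25 uM final for 3 h. LiveBLAzer B/G FRET substrate was added and plates incubated 2 h at room temperature.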

[14] = molecular target: Beta-2 adrenergic receptor (Homo sapiens) (UniProt P07550); test: Adrenergic beta2 receptor (ADRB2) small molecule antagonists, cell-based qHTS assay (AID 1963592); further: nearly all actives have a fitted effect of over 50% in size; further: potency means the concentration at half of the fitted maximal effect
In short: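 Cells (CHO, stable ADRB2 overexpression) incubated 18-20hr at 37C; compounds added from DMSO; agonist mix (1nM isoproterenol, 100uM IBMX, 25uM Ro-20-1724) added; 0.5hr RT; d2-cAMP and anti-cAMP-cryptate added; 1hr RT; 665/615 nm read.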

[15] = molecular target: Muscarinic acetylcholine receptor M1 (Homo sapiens) (UniProt P11229); test: Cholinergic receptor muscarinic 1 (CHRM1) small molecule agonists, cell-based qHTS assay (AID 1963589); further: nearly all actives have a fitted effect of over 35% in size; further: potency means the concentration at half of the fitted maximal effect
In short: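 CHO cells stably expressing human CHRM1, seeded 18 h at 37 C/5% CO2, dye-loaded 1 h at 37 C, then given compound in agonist mode; intracellular calcium fluorescence read kinetically at 1 s intervals. Fifteen concentrations, three independent runs.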

[16] = molecular target: Beta-2 adrenergic receptor (Homo sapiens) (UniProt P07550); test: Adrenergic beta2 receptor (ADRB2) small molecule agonists, cell-based qHTS assay (AID 1963593);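 further: CHO cells stably overexpressing human ADRB2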
In short: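 CHO cells stably over-expressing ADRB2 were plated overnight at 37C, then dosed with compounds plus a stimulation mix containing 100uM IBMX and 25uM Ro-20-1724 for 0.5hr at room temperature. cAMP was measured by HTRF competition, 1hr.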

[17] = molecular target: D(2) dopamine receptor (Homo sapiens) (UniProt P14416); test: Dopamine D2 receptor (DRD2) small molecule agonists, cell-based qHTS assay (AID 1963594); further: nearly all actives have a fitted effect of over 35% in size; further: potency means the concentration at half of the fitted maximal effect
In short: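 HEK293 cells stably expressing DRD2 were cultured 24 h at 37 C, then given Ro20-1724 (0.1 mM final) and compounds for 10 min at room temperature. NKH477 (200nM) was then added for 30 min. cAMP was read by HTRF.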

[18] = molecular target: D(2) dopamine receptor (Homo sapiens) (UniProt P14416); test: Dopamine D2 receptor (DRD2) small molecule antagonists, cell-based qHTS assay (AID 1963595; active means well fitted inhibition curve with a large enough effect in the signal ratio in the repeat runs, with a control signal flat; the % refers to the signal ratio)
In short: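 Human DRD2 antagonist qHTS measuring cAMP by HTRF. The cells are exposed to compound for 10 min, then to NKH477 (200 nM) and quinpirole (12 nM) for 30 min at RT, with Ro20-1724 (0.1 mM) present throughout.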

Measured: Potency

Sequence of D(2) dopamine receptor (Homo sapiens) (P14416 whole entry, looked up): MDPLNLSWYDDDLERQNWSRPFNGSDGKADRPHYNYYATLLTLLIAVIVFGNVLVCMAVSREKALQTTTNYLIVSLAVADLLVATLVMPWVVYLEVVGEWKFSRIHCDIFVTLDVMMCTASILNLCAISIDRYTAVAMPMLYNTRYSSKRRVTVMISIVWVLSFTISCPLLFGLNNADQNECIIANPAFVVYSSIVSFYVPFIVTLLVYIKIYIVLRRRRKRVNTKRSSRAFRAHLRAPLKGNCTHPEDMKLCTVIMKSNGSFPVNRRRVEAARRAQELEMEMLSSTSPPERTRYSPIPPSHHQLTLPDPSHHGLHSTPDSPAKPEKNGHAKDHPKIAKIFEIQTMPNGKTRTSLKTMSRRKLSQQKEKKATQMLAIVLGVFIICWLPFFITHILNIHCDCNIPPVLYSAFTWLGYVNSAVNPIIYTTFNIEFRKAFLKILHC
Sequence of Gonadotropin-releasing hormone receptor (Homo sapiens) (P30968 whole entry, looked up): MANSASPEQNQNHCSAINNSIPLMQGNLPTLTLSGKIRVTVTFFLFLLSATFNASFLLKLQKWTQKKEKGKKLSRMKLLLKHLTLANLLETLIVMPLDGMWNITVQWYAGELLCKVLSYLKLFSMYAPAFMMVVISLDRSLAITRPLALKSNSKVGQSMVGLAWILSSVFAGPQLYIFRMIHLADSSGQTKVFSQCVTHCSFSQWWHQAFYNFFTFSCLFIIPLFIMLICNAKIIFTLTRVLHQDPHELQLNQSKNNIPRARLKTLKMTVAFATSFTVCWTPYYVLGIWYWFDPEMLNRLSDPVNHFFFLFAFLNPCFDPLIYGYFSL
Sequence of KiSS-1 receptor (Homo sapiens) (Q969F8 whole entry, looked up): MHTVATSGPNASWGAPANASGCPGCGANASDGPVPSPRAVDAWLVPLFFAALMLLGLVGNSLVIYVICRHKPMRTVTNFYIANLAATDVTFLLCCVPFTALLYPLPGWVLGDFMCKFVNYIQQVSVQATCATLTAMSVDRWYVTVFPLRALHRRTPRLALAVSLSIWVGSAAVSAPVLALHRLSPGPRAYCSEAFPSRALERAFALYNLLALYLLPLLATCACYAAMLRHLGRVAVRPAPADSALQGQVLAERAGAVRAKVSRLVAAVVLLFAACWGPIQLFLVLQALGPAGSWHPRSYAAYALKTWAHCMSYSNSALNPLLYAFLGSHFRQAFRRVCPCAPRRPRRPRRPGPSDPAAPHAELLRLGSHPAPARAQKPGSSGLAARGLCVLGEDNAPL
Sequence of Beta-2 adrenergic receptor (Homo sapiens) (P07550 whole entry, looked up): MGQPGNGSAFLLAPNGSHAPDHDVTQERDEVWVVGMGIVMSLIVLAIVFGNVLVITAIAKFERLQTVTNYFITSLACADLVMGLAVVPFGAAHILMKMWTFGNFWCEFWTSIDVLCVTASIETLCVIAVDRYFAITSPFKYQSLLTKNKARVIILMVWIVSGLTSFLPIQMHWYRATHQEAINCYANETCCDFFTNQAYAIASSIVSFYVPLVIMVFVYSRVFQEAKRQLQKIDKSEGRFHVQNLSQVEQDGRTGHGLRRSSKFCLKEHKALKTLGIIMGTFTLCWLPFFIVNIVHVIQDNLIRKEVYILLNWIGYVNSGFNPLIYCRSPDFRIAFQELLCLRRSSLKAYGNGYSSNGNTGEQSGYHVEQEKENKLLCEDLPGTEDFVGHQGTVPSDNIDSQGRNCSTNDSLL
Sequence of 5-hydroxytryptamine receptor 2A (Homo sapiens) (P28223 whole entry, looked up): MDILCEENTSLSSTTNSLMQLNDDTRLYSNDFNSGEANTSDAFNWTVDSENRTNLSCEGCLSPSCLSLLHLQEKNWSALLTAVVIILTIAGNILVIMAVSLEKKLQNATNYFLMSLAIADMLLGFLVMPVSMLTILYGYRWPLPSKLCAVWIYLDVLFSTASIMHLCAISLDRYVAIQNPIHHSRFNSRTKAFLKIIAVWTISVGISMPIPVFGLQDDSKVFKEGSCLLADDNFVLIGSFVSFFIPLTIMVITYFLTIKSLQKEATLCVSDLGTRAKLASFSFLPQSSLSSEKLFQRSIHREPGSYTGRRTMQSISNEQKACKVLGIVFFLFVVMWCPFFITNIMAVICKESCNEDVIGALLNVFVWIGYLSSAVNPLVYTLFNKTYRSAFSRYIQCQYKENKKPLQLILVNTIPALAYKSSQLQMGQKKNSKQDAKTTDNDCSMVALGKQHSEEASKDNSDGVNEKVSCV
Sequence of Muscarinic acetylcholine receptor M1 (Homo sapiens) (P11229 whole entry, looked up): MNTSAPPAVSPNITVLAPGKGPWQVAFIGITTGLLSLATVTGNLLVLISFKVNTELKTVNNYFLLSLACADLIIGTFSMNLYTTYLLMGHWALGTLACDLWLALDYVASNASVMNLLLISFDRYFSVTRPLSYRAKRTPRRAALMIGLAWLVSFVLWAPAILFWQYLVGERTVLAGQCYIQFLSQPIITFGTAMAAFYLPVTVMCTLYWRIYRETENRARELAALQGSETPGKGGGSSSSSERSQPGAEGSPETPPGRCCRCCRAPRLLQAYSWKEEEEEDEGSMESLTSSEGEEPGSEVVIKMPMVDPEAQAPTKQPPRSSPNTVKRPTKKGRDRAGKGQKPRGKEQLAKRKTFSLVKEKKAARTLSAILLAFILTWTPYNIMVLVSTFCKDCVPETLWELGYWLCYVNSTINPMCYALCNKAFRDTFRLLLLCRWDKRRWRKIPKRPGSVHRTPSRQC

C[C@H](N)C(=O)c1ccccc1
not listed: [15] | [16] | [17] | [18]
inactive: all other assays above

Cc1ccccc1CO[C@@H]1C[C@@]2(C(C)C)CC[C@]1(C)O2
not listed: [12] | [13]
inactive: all other assays above

CCC(C)Nc1c([N+](=O)[O-])cc(C(C)(C)C)cc1[N+](=O)[O-] (centres undefined)
active: [2] 54.5 µM
not listed: [10] | [13] | [16] | [17]
inactive: all other assays above

CNC(=O)Oc1ccccc1C(C)C
not listed: [14] | [15]
inactive: all other assays above

CC(C)=CC1C(C(=O)OC(C#N)c2cccc(Oc3ccccc3)c2)C1(C)C (centres undefined)
not listed: [11] | [14] | [16]
inactive: all other assays above

COc1ccc(OC)c(CC(C)N)c1 (centres undefined)
active: [14] 65.6 µM
not listed: [9] | [10] | [16]
inactive: all other assays above

CC(O)CCl (centres undefined)
not listed: [12] | [16]
inactive: all other assays above

CC[N+]1(CCOC(=O)C(O)(c2ccccc2)c2ccccc2)CCCCC1
not listed: [9] | [10] | [11] | [15] | [16]
inactive: all other assays above

COc1cc(C[C@@H](C)N)c(OC)cc1C
active: [9] 0.0013 µM | [10] 0.0105 µM
not listed: [11] | [14] | [16] | [17]
inactive: all other assays above

C#CC(C)(C)O
not listed: [11]
inactive: all other assays above

CCOP(=O)(Sc1ccccc1)Sc1ccccc1
active: [2] 61.1 µM
not listed: [10] | [11]
inactive: all other assays above

CCOP(=S)(OCC)Oc1cc(-c2ccccc2)on1
not listed: [12] | [13] | [16] | [17] | [18]
inactive: all other assays above

C/C=C/C=O
active: [2] 58.4 µM
not listed: [11] | [14] | [16]
inactive: all other assays above

CCN[C@H](C)Cc1cccc(C(F)(F)F)c1
not listed: [9] | [10] | [11] | [14] | [15] | [16] | [18]
inactive: all other assays above

CC(C)CC(N(C)C)C1(c2ccc(Cl)cc2)CCC1 (centres undefined)
active: [7] 0.793 µM
not listed: [9] | [10] | [11] | [15] | [16] | [17]
inactive: all other assays above

CCOP(=S)(OCC)SCSc1ccc(Cl)cc1
not listed: [10] | [13]
inactive: all other assays above

CCOP(=O)(N=C1SCCS1)OCC
not listed: [11]
inactive: all other assays above

C[N+]1(CCC(C(N)=O)(c2ccccc2)c2ccccc2)CCCCC1
not listed: [11] | [16]
inactive: all other assays above

CCC(C)(C)c1cc(-n2nc3ccccc3n2)c(O)c(C(C)(C)CC)c1
not listed: [11]
inactive: all other assays above

Nc1ccc2c(c1)Cc1ccccc1-2
not listed: [12] | [13] | [14]
inactive: all other assays above

CCCCN(CCCC)C(=S)[S-].CCCCN(CCCC)C(=S)[S-].[Zn+2]
active: [1] 6.11 µM | [2] 1.93 µM | [3] 17.4 µM | [7] 3.63 µM | [8] 25.7 µM | [15] 19.5 µM | [13] 21.7 µM
not listed: [11] | [12] | [16] | [18]
inactive: all other assays above

Clc1ccccc1
not listed: [9]
inactive: all other assays above

COP(=S)(OC)Oc1ccc(S(N)(=O)=O)cc1
not listed: [12] | [16]
inactive: all other assays above

CC(C)N(CCC(C(N)=O)(c1ccccc1)c1ccccn1)C(C)C (centres undefined)
active: [11] 2.05 µM | [17] 11.4 µM
not listed: [8]
inactive: all other assays above

CNC(=O)O/N=C(\C)C(C)S(C)(=O)=O (centres undefined)
active: [2] 708 µM
not listed: [6]
inactive: all other assays above

O.O.O.O=C([O-])[C@H]([O-])[C@@H]([O-])C(=O)[O-].O=C([O-])[C@H]([O-])[C@@H]([O-])C(=O)[O-].[K+].[K+].[Sb+3].[Sb+3]
active: [2] 61.4 µM | [6] 36.5 µM
not listed: [8] | [16] | [17]
inactive: all other assays above
